According to PubChem BioAssay AID488789 (Broad Institute, 2010):
Measured potencies and affinities stand elsewhere. Results filed as inconclusive are left out. Activity calls are given as the source filed them.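 How the source made its calls: active means samples whose fitted half-maximal inhibition concentration is no more than ten times the top valid dose tested; inconclusive means flat response between -70 and -30, or invalid curve fit; inactive means flat within 30 of zero, potency above limit, or signal rising.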

Target: Trypsin (Sus scrofa) (UniProt P00761)
Sequence (P00761 whole entry, looked up): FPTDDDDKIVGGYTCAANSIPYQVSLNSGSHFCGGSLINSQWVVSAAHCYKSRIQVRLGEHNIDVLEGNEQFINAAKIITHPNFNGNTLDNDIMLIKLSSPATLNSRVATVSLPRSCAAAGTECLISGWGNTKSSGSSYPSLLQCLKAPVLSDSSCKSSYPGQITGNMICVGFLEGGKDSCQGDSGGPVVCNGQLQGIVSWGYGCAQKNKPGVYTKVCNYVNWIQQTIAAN
Experiment: trypsin protease activity blockade – biochemical, quenched peptide fluorescence, cherry-pick, selectivity assay for Rce1 protease inhibitor project, dose response (AID 488789)
Details: porcine trypsin, quenched peptide cleavage fluorescence; series mostly up to 10 µM; activity change, negative = inhibition: at the top concentration

Activity change, negative = inhibition, inactive:
CSc1ccc(C(=O)C2CCCN(C(=O)c3cccnc3SC)C2)cc1 (configuration not stated) 2.24%
CS(=O)(=O)c1ccc(C(=O)OCC(=O)N(CCc2ccccc2)Cc2ccccc2)cc1 15.7%
CCOC(=O)C1=C(C)OC(N)=C(C#N)C1c1cc2c(cc1[N+](=O)[O-])OCO2 (configuration not stated) 8.41%
CN1CCN(CCCNC(=O)c2cc3c(-c4ccc(Cl)cc4)nn(C)c3s2)CC1 -4.72%
Cc1cc(N/N=C/c2ccc(O)c(C)c2O)nc(-c2ccccc2O)n1 7.21%
COc1ccc(C2c3c(ncn(CCN4CCOCC4)c3=N)Oc3ccc4ccccc4c32)cc1 (configuration not stated) 3.44%
COc1ccc(OC)c(NC(=O)c2cc3oc4ccccc4c3cc2O)c1 -0.349%
NC(=O)[C@H]1CC2(CC(c3cccc(NC(=O)COc4ccc(Cl)cc4)c3)=NO2)CN1C(=O)C(c1ccccc1)c1ccccc1 (some centres not stated) 8.16%
COc1ccc(-n2c(SCc3ccc([N+](=O)[O-])cc3)nnc2-c2ccc(C)cc2)cc1 1.2%
C[C@@]12CCC=C[C@H]1[C@H](c1ccc(/C=C/c3ccccc3)cc1F)N(Cc1ccccc1)C2=O -6.03%
COc1ccc(C2/C=C\CN(C(=O)c3ccc(C)cc3)[C@H](Cc3ccccc3)C(=O)N2Cc2ccc(F)cc2)cc1 (some centres not stated) 6.08%
CCOc1cccc(-c2nn(-c3ccccc3)cc2/C=C(/C#N)C(=O)NCCCn2ccnc2)c1 4.11%
CCCCCCCCNC(C)C(O)c1ccc(SC(C)C)cc1 (configuration not stated) 3.86%
COc1ccc(-c2nc3ncccc3o2)cc1NC(=O)c1ccco1 1.35%
O=C(O)c1ccc(N/N=C/c2ccc(-c3ccccc3Cl)o2)cc1 0.708%
Cn1c(CCNS(=O)(=O)c2ccccc2)nnc1SCc1cccnc1 5.5%
CCOc1cccc(-c2c(C(=O)N/N=C/c3cccs3)nnn2-c2nonc2N)c1 21%
CCN(CC)CCN(C(=O)c1ccc2ccccc2c1)c1nc2ccc(F)cc2s1 -0.0599%
CCCCN(C)CCNC(=O)c1cc2c(-c3cccc(OC)c3)nn(C)c2s1 -9.5%
CC(C)CC(=O)Nc1ccc2oc(-c3cccnc3)nc2c1 44.1%
O=C(c1cn(-c2ccccc2)nc1-c1cccs1)N1CCN(c2ccccc2)CC1 27.7%
CC(CCc1ccccc1)NCC(O)c1ccc(O)c(C(N)=O)c1 (configuration not stated) -6.32%
COc1cccc(-c2c(C(=O)N/N=C/c3sccc3C)nnn2-c2nonc2N)c1 -3.67%
CC(/C=N\NC(=O)CN1CCN(S(=O)(=O)c2ccc(C)cc2)CC1)=C\c1ccccc1 7.87%
Cc1cccc(OCCN2C(=O)C(=O)c3cc(C)ccc32)c1 -0.333%
COC(C[C@H](O)C[C@H](O)[C@@H](C)OCc1ccccc1)OC 4.45%
O=C(Nc1sc2c(c1C(=O)c1ccc(Cl)cc1)CCCC2)c1cccnc1 13.8%
Cc1ccc(C(=O)N/C(=C/c2ccco2)C(=O)Nc2cccc(C(=O)O)c2)cc1 5.53%
Cc1ccc(-c2nc(CN3CCCCC3)cc(CN3CCCCC3)c2O)cc1 -10.6%
CCN(C(=O)COC(=O)c1cc(-c2cccs2)nc2ccccc12)C1CCS(=O)(=O)C1 (configuration not stated) 7.15%
O=C(COC(=O)c1ccc(S(=O)(=O)N2CCCC2)cc1)NCc1ccccc1 14.1%
Cc1ccc(-c2c(C(=O)N/N=C/c3cccc(Cl)c3)nnn2-c2nonc2N)cc1 3.16%
CCN1CCN(CC(O)COc2ccc3c(C)cc(=O)oc3c2)CC1 (configuration not stated) 11.8%
COc1ccc([N+](=O)[O-])cc1CSc1ccccn1 5.96%
CC(C)NCC(O)COCCOc1ccc(Br)cc1 (configuration not stated) 11.8%
COc1ccccc1/C=C/C=N/NC(=O)CN1CCN(S(=O)(=O)c2ccc(C)cc2)CC1 -1.16%
CN(C(=O)COC(=O)c1cn(-c2ccccc2)nc1-c1ccccc1)C1CCS(=O)(=O)C1 (configuration not stated) 14.9%
